Usually AC50 stands for the concentration giving half of the maximal activity seen.

Each structure is given as a SMILES string. More than one record can exist for a structure, and the calls need not agree. The source made the active and inactive calls. The calls were made as follows: active = hit-call score of the fitted dose curve at least 0.9, where 1 is the maximum; inactive = score below 0.9.

Outcome and AC50 data for 30 compounds are collected here from PubChem BioAssay (EPA / NIEHS).

Read-out in this test: Vascular cell adhesion molecule 1 (VCAM1), VCAM1 (gene 7412)
In words: BSK_MyoF_VCAM1: BioMAP Diversity Plus: MyoF Assay for Vascular cell adhesion molecule 1 (VCAM1) Biomarker Activity (AID 2284231). Particulars: primary human lung fibroblasts. The protocol:
BSK_MyoF is a cell-based, multiplexed-readout assay that uses lung fibroblasts, […], with measurements taken at 24 hours after chemical dosing in a microplate: 96-well plate.BSK_MyoF_VCAM1 is an assay component measured in the BSK_MyoF assay. It measures VCAM-1 antibody related to regulation of gene expression using ELISA technology.Data from the assay component BSK_MyoF_VCAM1 was analyzed at the endpoint, BSK_MyoF_VCAM1, in the positive analysis fitting direction relative to DMSO as the negative control and baseline of activity. Using a type of binding reporter, gain or loss-of-signal activity can be used to understand protein changes. To generalize the intended target to other relatable targets, this assay endpoint is annotated to the 'cell adhesion molecules' intended target family, where the subfamily is 'Immunoglobulin CAM'.
The levels of cell surface (or secreted, indicated by the prefix "s") biomarker endpoints were measured by ELISA. Overt cytotoxicity to cells in confluent adherent cultures (all systems other than the BT system) was assessed by measuring total protein levels using sulforhodamine B (SRB) staining in parallel cultures at the time of biomarker measurements, indicated as SRB endpoints. For proliferation assays for adherent cell types, individual cell types are cultured at sub-confluence and relative cell numbers quantified by SRB staining at time points optimized for each system (48 h: 3C and CASM3C systems; 72 h: BT and HDF3CGF systems; 96 h: SAg system). SRB was performed by staining cells with 0.1% SRB after fixation with 10% TCA and reading wells at 560 nm.Viability and proliferation of PBMC (T cells) was quantified by Alamar Blue reduction for the SAg and BT systems. For PBMC viability (referred to as PBMC Cytotoxicity within the assay endpoint names), cells were plated (75,000/well in a 96-well plate) and then chemical samples added for 1 h before addition of activators, SEB and TSST-1 (20 ng/mL final concentration each). Cells were incubated for 90 h. Then, Alamar Blue (20 uL/well) (Invitrogen, Cat DAL1100) was added for 6 h, and the plates were read with a fluorescence microplate reader at 546/580 nm (excitation/emission). For PBMC proliferation, cells were plated and activated as above but incubated for only 16 h prior to addition of Alamar Blue. Plates were read after 6 h.
As for `O=C1OC2(c3ccc(O)cc3Oc3cc(O)ccc32)c2ccccc21`, the result was inactive.

Regarding `C=C(F)C(=O)OC(C(F)(F)F)C(F)(F)F`, the outcome was inactive.

Turning to `OCC(F)(OC(F)(F)C(F)(OC(F)(F)C(F)(F)C(F)(F)F)C(F)(F)F)C(F)(F)F` (stereo unspecified), the AC50 is 6.21 µM (active) and the result was inactive.

Regarding `CCOC(=O)C=Cc1ccccc1`, the outcome was inactive.

As to `CC(C)(C)c1cccc(O)c1`, the result was inactive.

`O=S1(=O)CC(Cl)(Cl)C(Cl)(Cl)C1`: the concentration at half-maximal activity (AC50) was 1.42 µM (active).

Take `CC(=O)CCC=C(C)CCC=C(C)C`: the outcome was inactive.

In the case of `CC=CC(=O)C1=C(C)C=CCC1(C)C`, the outcome was inactive.

As for `COc1ccccc1NC(=O)CC(C)=O`, the result was inactive.

As for `CCCCCCCCCCCCS`, the AC50 is 23.1 µM (active).

Consider `CC1=CC(C)C(C=O)C(C)C1` (stereo unspecified) (tested in a mixture with another compound), for which the outcome was inactive.

Turning to `CCCCCCCC1CCCC1=O` (stereo unspecified), the outcome was inactive.

For the compound `CC(=O)OCC=C(C)CCC=C(C)CCC=C(C)C`, the outcome was inactive.

As to `C=CC(=O)OCC(CO)(COC(=O)C=C)COC(=O)C=C`, the AC50 is 0.964 µM (active).

Regarding `O=C(O)C(F)(F)C(F)(F)C(F)(F)C(F)(F)C(F)(F)C(F)(F)C(F)(F)C(F)F`, the outcome was inactive.

On to `c1ccc2c(c1)-c1ccc3ccc4cccc5cc-2c1c3c45`, for which the AC50 was 2.78 µM (active).

Regarding `O=C(O)C(F)(F)OC(F)(F)C(F)(F)OC(F)(F)C(F)(F)C(F)(F)C(F)(F)F`, the outcome was inactive.

As to `O=S(=O)(O)C(F)(F)C(F)(F)OC(F)(F)C(F)(F)F`, the result was inactive.

As for `CC(C)Cc1ccc(C(C)C(=O)O)cc1` (stereo unspecified), the outcome was inactive.

Take `c1ccc(Sc2ccccc2)cc1`: the AC50 is 34.1 µM (active).

For the compound `CC1(C)[C@H](C=C(Cl)Cl)[C@H]1C(=O)OCc1cccc(Oc2ccccc2)c1`, the outcome was inactive.

On to `CCCCCCCCCC(=O)OCC`, for which the result was inactive.

As to `C=C1CC/C=C(\C)CC[C@@H]2[C@@H]1CC2(C)C`, the half-maximal activity concentration (AC50) was 23.9 µM (active).

Turning to `OCCN1CCOCC1`, the outcome was inactive.

For the compound `CCC(=O)OCC=Cc1ccccc1`, the outcome was inactive.

Consider `CC(=O)OC(C)(C)C1CC=C(C)CC1` (stereo unspecified), for which the result was inactive.

`CCOC(=O)CCCCCCCCC(=O)OCC`: the outcome was inactive.

`Nc1ccc(N)c([N+](=O)[O-])c1`: the result was inactive.

In the case of `NC(=O)c1c(Cl)cccc1Cl`, the result was inactive.

In the case of `C=C(C)C(=O)OCCC(F)(F)C(F)(F)C(F)(F)C(F)(F)C(F)(F)C(F)(F)C(F)(F)C(F)(F)F`, the outcome was inactive.
